For 38 compounds, inhibition results are on record in PubChem BioAssay AID652154 (Broad Institute, 2013).

Among all 360,000 compounds or so, about 4,200 (1.2%) were called active.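 Rule for the calls: active = mean replicate inhibition at least 60% with every replicate also reaching 60%; inconclusive = only one of the two criteria is met; inactive = mean below 60% and not all replicates reaching 60%.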 The list comes from a sample in which actives are over-represented; it also holds similar structures and randomly drawn compounds.

The nature of the assay: inhibitors of PAX8-driven TPO luciferase reporter, primary screen, RMG-I cells, single concentration (AID 652154).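 Note: luciferase light reporting Pax8 driven TPO promoter activity; plate controls were median of neutral control wells for no effect and mitoxantrone controls for full effect.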 To be noted: SteadyGlo, 24 h, at 12.6 µM, stronger effect = higher value.
Regarding `CCC1Oc2ccccc2N(CC(=O)NCCCN2CCN(CC)CC2)C1=O` (stereo not drawn), the inhibition was 5.58% (inactive). As for `CO[C@H]1CN(C)C(=O)c2ccc(NC(=O)CC(F)(F)F)cc2OC[C@@H](C)N(C(=O)c2ccccc2F)C[C@@H]1C`, the figure is -20.3% (inactive); as for `CS/C(=C\C(=O)c1ccco1)Nc1ccccc1Cl`, 30.8% (inactive).

Regarding `COc1cccc(S(=O)(=O)N2CCCCN3[C@H](CO)[C@H](c4ccc(C#CC5CC5)cc4)[C@H]3C2)c1`, the inhibition was 12.2% (inactive). With `C[C@@H]1CN([C@@H](C)CO)C(=O)c2cc(NC(=O)Nc3cccc4ccccc34)ccc2O[C@@H](C)CCCCO[C@H]1CN(C)Cc1ccccc1` the figure was -1.82% (inactive); with `Cc1noc(C)c1NC(=O)N(C)C[C@H]1Oc2ccc(NC(=O)C3CCCCC3)cc2CC(=O)N([C@@H](C)CO)C[C@H]1C`, -10.9% (inactive); with `C[C@@H]1CN([C@H](C)CO)C(=O)c2cc(NC(=O)C3CCCCC3)ccc2O[C@H]1CN(C)C(=O)Nc1ccccc1`, 9.45% (inactive).

For the compound `COCC(=O)N(C[C@H]1N[C@H](CO)[C@H]1c1ccc(C2=CCCCC2)cc1)C(C)C`, the inhibition was 2.09% (inactive). With `O=C(C[C@H]1CC[C@@H](NC(=O)Nc2cc(F)ccc2F)[C@@H](CO)O1)NCc1ccncn1` the figure was 0.809% (inactive).

On to `COc1ccccc1NC(=O)N1CCCCN2[C@H](C1)[C@H](c1ccc(-c3ccccc3)cc1)[C@@H]2CO`, for which the inhibition was -14.1% (inactive).

Turning to `CO[C@@H]1CC[C@H]2CCOc3c(C#N)cccc3C(=O)N(C)C[C@@H](OC)[C@H](C)C(=O)N(C)C[C@@H]1O2`, the inhibition was -5.56% (inactive). With `CC(C)NC(=O)Nc1ccc2c(c1)C(=O)N([C@@H](C)CO)C[C@H](C)[C@H](CN(C)C(=O)c1ccccc1)OCCCC[C@@H](C)O2`, the inhibition was 3.59% (inactive).

With `O=C(CN1CCOCC1)NCC[C@@H]1CC[C@@H](NC(=O)Nc2ccccc2)[C@H](CO)O1`, the inhibition is -2.03% (inactive). As for `CC1CCCCC1NC(=O)/C(C#N)=C/C=C/c1ccccc1[N+](=O)[O-]` (stereo not drawn), the figure is 91.1% (active); as for `O=C(C[C@H]1CC[C@H]2[C@@H](COC[C@@H](O)CN2Cc2cccc(C(F)(F)F)c2)O1)NCc1ccncc1`, -1.84% (inactive); as for `C[C@@H]1CN([C@@H](C)CO)C(=O)c2cc(NC(=O)Nc3ccc(C(F)(F)F)cc3)ccc2O[C@@H](C)CCCCO[C@H]1CN(C)C(=O)c1ccccc1`, 84.4% (active). With `CCOCc1nnc(NC(=O)CCS(=O)(=O)Cc2ccccc2)s1`, the inhibition was 50.3% (inactive). As for `CS(=O)(=O)N1CC(=O)N2[C@@H](CO)[C@@H](c3ccc(C#CCC4CCCC4)cc3)[C@@H]2C1`, the figure is 0.153% (inactive); as for `COc1ccc(CN(C)C[C@@H]2OCCCC[C@H](C)Oc3ccc(NS(=O)(=O)c4ccc(F)cc4)cc3C(=O)N([C@H](C)CO)C[C@H]2C)cc1`, -1.69% (inactive). In the case of `C[C@@H]1CN([C@@H](C)CO)C(=O)c2c(c3ccccc3n2C)-c2ccccc2CO[C@@H]1CN(C)S(=O)(=O)c1cccs1`, the inhibition is 12.1% (inactive). For `COc1ccc(C(=NN)c2ccc(OC)cc2)cc1`, the inhibition was -68% (inactive). As for `OC[C@@H]1[C@@H](c2ccc(-c3ccccc3F)cc2)[C@@H]2CN(Cc3cncnc3)CCCCN12`, the figure is 4.63% (inactive).

Regarding `CC(=O)Nc1ccc2c(c1)C(=O)N(C)[C@@H]1CC[C@H](CC(=O)NCc3ccccc3)O[C@H]1CO2`, the inhibition was -2.89% (inactive). As to `C[C@H](CO)N1C[C@H](C)[C@@H](CN(C)Cc2ccc(-c3ccccc3)cc2)Oc2ccc(NC(=O)CCC(F)(F)F)cc2CC1=O`, the inhibition is 70.4% (active). As for `CCCC#Cc1ccc2c(c1)O[C@H](CN(C)C(=O)CC)[C@@H](C)CN([C@H](C)CO)S2(=O)=O`, the figure is -14.1% (inactive). Turning to `COC(=O)Cn1c(O)c(N=NC(=O)OC)c2ccccc21`, the inhibition was 8.64% (inactive). With `O=C(N[C@@H]1CC[C@@H](CCNS(=O)(=O)c2ccccc2Cl)O[C@@H]1CO)c1ccccc1` the figure was -1.25% (inactive). For the compound `Cc1ccc(S(=O)(=O)Nc2ccc3c(c2)CC(=O)N([C@H](C)CO)C[C@@H](C)[C@H](CN(C)Cc2ccc(C(F)(F)F)cc2)O3)cc1`, the inhibition was 70.8% (active).

For the compound `CC(C)=CCc1ccc(O)c(=O)cc1C(C)C`, the inhibition is 79.1% (active). For the compound `Cc1cccc(NC(=O)c2nc(S(=O)(=O)Cc3ccccc3)ncc2Cl)c1`, the inhibition was 64.5% (active). Consider `O=C(c1ccc(F)cc1)N1CC(=O)N2[C@H](C1)[C@@H](c1ccc(C#CC3CC3)cc1)[C@@H]2CO`, for which the inhibition is 27.2% (inactive). With `CC(C)c1cc(N=O)cc(C(C)C)c1O` the figure was 1.72% (inactive); with `Cc1ccc(S(=O)(=O)Nc2ccc3c(c2)C(=O)N([C@@H](C)CO)C[C@@H](C)[C@H](CN(C)CC2CC2)O3)cc1`, -3.68% (inactive). As for `C=CC[C@@H](CC(=O)N[C@H](CO)Cc1ccccc1)C(=O)N[C@@H](COC(=O)[C@@H](CC=C)Cc1ccc(F)cc1)Cc1c[nH]c2ccccc12`, the figure is 25.6% (inactive); as for `CCC(=O)c1ccc(OC(=O)/C=C/c2cc(OC)c(OC)c(OC)c2)cc1`, -5.71% (inactive); as for `COc1cccc(S(=O)(=O)N2CCCCN3[C@H](C2)[C@@H](c2ccc(C4=CCCCC4)cc2)[C@@H]3CO)c1`, 12.7% (inactive). Regarding `C/C=C/c1ccc([C@@H]2[C@@H](CO)N(C(C)=O)[C@H]2CN(C)C(=O)CN(C)C)cc1`, the inhibition was 0.935% (inactive).

Consider `CCC(=O)N(C)C[C@@H]1Oc2ncc(C#C[C@H](C)O)cc2C(=O)N([C@@H](C)CO)C[C@@H]1C`, for which the inhibition was -26.1% (inactive).
